Some test systems named below: NCI-H23 lung; NCI-H226 lung; NCI-H322M lung; HOP-62 NSCLC; NCI-H460 lung; HOP-92 NSCLC; NCI-H522 lung; A549/ATCC NSCLC; 786-0 renal; DU-145 prostate; K-562 leukemia; MALME-3M melanoma; MDA-MB-231 breast; RXF 393 renal; SF-268 CNS; SF-295 CNS; SF-539 CNS; M14 melanoma; UACC-257 melanoma.
Experiment in all cases: NCI-60 one-dose screen, 48 h (100 = growth as untreated, 0 = no growth, -100 = all killed)
Common to all, as to conditions: 10 µM unless noted

Compounds without any hit were thinned out: in the full panel of roughly 83,000, 20% have a hit.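 Activity criterion: percent growth below 10, measured after cells in 96-well plates were exposed to a single compound concentration for 48 hours.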 Values without a mark were called inactive. Calls of active or inactive are those of the source.

For `CCOC(=O)c1sc2ccc(NCc3nc[nH]c3C)cc2c1NC(=O)c1cc(OC)c(OC)c(OC)c1`, the growth in the assay on NCI-H23 lung was 85.7%; in the assay on NCI-H226 lung, 84.3%; in the assay with NCI-H322M lung, 91%; in the assay on HOP-62 NSCLC it was 93.9%; with NCI-H460 lung, 92.6%; with HOP-92 NSCLC, 75.1%. Besides, the growth is 84.8% with NCI-H522 lung; 101% in the assay with A549/ATCC NSCLC; 84.8% in the assay with 786-0 renal; 86.7% in the assay with DU-145 prostate; 44.2% in the assay with K-562 leukemia; 80.1% in the assay with MALME-3M melanoma. For the same compound, the growth in the assay with MDA-MB-231 breast was 73.3%; in the assay with RXF 393 renal, 79.2%; in the assay on SF-268 CNS, 98%; in the assay with SF-295 CNS, 97.3%; with SF-539 CNS, 91.7%; in the assay on M14 melanoma, 96.8%.
As for `C/C(=N\NC(=O)Cn1c(-c2ccc(S(C)(=O)=O)cc2)nc2cc(Cl)ccc21)c1ccc(Cl)cc1`, the growth in the assay on NCI-H23 lung is 83%; in the assay with NCI-H226 lung it was 79%; in the assay with NCI-H322M lung, 86%; in the assay on HOP-62 NSCLC it was 80.9%; in the assay on NCI-H460 lung, 82.8%; with HOP-92 NSCLC, 86.2%. The growth with NCI-H522 lung is 74.9%; in the assay on A549/ATCC NSCLC it was 66.7%; with 786-0 renal it was 92.1%; with DU-145 prostate, 90%; with K-562 leukemia it was 62.9%; with MALME-3M melanoma, 90.3%. For the same compound, the growth with MDA-MB-231 breast was 73.4%; in the assay with RXF 393 renal, 79.3%; with SF-268 CNS, 72.4%; with SF-295 CNS, 81.1%; in the assay on SF-539 CNS it was 83.1%; in the assay on UACC-257 melanoma, 79.2%. Besides, the growth in the assay on M14 melanoma is 81%.
For `CN(C)CCCCNc1ccc(NCCCCN(C)C)c2c1C(=O)c1c(O)ccc(O)c1C2=O`, the growth was -68.5% (active) in the assay on NCI-H23 lung; 102% in the assay on NCI-H226 lung; 56.1% in the assay on NCI-H322M lung; 69.4% with HOP-62 NSCLC; -79.1% (active) in the assay on NCI-H460 lung; 40.6% in the assay with HOP-92 NSCLC. Also, the growth in the assay with NCI-H522 lung is -77.9% (active); in the assay with A549/ATCC NSCLC it was -82.9% (active); in the assay with 786-0 renal, -75.1% (active); in the assay with DU-145 prostate, 58.3%; in the assay on K-562 leukemia, -54.5% (active); in the assay on MALME-3M melanoma, 130%. For the same compound, the growth with MDA-MB-231 breast is -78.2% (active); in the assay with RXF 393 renal, -96% (active); in the assay with SF-268 CNS it was 76.2%; in the assay on SF-295 CNS, -81.5% (active); in the assay on UACC-257 melanoma, 99.5%; in the assay on M14 melanoma, -63.3% (active).
`CN(C)c1ccc(C#Cc2c(F)cccc2Cl)cc1`: the growth was 70.6% in the assay on NCI-H23 lung; 90.4% in the assay with NCI-H226 lung; 86.7% in the assay with NCI-H322M lung; 71.8% in the assay with HOP-62 NSCLC; 98.9% with NCI-H460 lung; 79.5% in the assay on HOP-92 NSCLC. Moreover, the growth was 65.1% with NCI-H522 lung; 87.5% in the assay with A549/ATCC NSCLC; 112% with 786-0 renal; 101% with DU-145 prostate; 95.5% in the assay with K-562 leukemia; 93.4% in the assay on MALME-3M melanoma. The growth was 66.2% in the assay on MDA-MB-231 breast; 112% with RXF 393 renal; 87.7% with SF-268 CNS; 76.5% in the assay with SF-295 CNS; 94.6% in the assay with SF-539 CNS; 91.2% in the assay with UACC-257 melanoma. Moreover, the growth in the assay with M14 melanoma was 100%.
In the case of `CN(C)c1ccc2cc(-c3ccccc3F)c(N)nc2c1`, the growth in the assay on NCI-H23 lung is 21.4%; with NCI-H226 lung, 59.3%; in the assay on NCI-H322M lung, 55.1%; in the assay on HOP-62 NSCLC it was 37.4%; with NCI-H460 lung, 15.9%; with HOP-92 NSCLC it was 32.3%. Moreover, the growth was -1.23% (active) in the assay on NCI-H522 lung; 22.1% in the assay with A549/ATCC NSCLC; 34% in the assay with 786-0 renal; 17.1% in the assay on DU-145 prostate; 13.5% with K-562 leukemia; -22.1% (active) with MALME-3M melanoma. Also, the growth in the assay on MDA-MB-231 breast was 64.7%; in the assay on RXF 393 renal, 19.1%; with SF-268 CNS, 45.1%; with SF-295 CNS, 0.224% (active); with SF-539 CNS, -16.4% (active); in the assay on UACC-257 melanoma it was 45.7%. Also, in the assay on M14 melanoma, the growth was 10.5%.
Take `CC(C)OCCCNCC(=O)Nc1ccc(S(=O)(=O)c2ccc(NC(=O)CNCCCOC(C)C)cc2)cc1`: the growth in the assay on NCI-H23 lung was 101%; with NCI-H226 lung, 104%; with NCI-H322M lung it was 118%; in the assay on HOP-62 NSCLC it was 85.9%; in the assay on NCI-H460 lung, 94.9%; with HOP-92 NSCLC, 50.2%. Besides, the growth is 93.3% in the assay on NCI-H522 lung; 106% in the assay on A549/ATCC NSCLC; 93.5% in the assay on 786-0 renal; 113% in the assay with DU-145 prostate; 36.8% in the assay on K-562 leukemia; 99.7% in the assay with MALME-3M melanoma. Also, the growth in the assay on MDA-MB-231 breast is 50.9%; in the assay on RXF 393 renal, 92.8%; in the assay on SF-268 CNS, 106%; with SF-539 CNS it was 79.4%; in the assay on UACC-257 melanoma, 106%; in the assay with M14 melanoma it was 100%.
Regarding `O=C(/C=C/C12c3ccccc3C(c3ccccc31)C1C(=O)NC(=O)C12)c1ccc(Cl)cc1` (centres undefined), the growth is -2% (active) with NCI-H23 lung; -22.3% (active) in the assay on NCI-H226 lung; 2.94% (active) with NCI-H322M lung; 6.96% (active) with HOP-62 NSCLC; -43.7% (active) with NCI-H460 lung; -15.2% (active) in the assay with HOP-92 NSCLC. Further, the growth in the assay on NCI-H522 lung is 11.4%; in the assay with A549/ATCC NSCLC, 15.4%; with 786-0 renal, -9.5% (active); in the assay on DU-145 prostate, 8.95% (active); with K-562 leukemia, 8.8% (active); in the assay with MALME-3M melanoma, -37.4% (active). Moreover, the growth in the assay on MDA-MB-231 breast is -24.4% (active); with RXF 393 renal, -75.8% (active); in the assay with SF-268 CNS, 29.9%; in the assay on SF-295 CNS, 4.52% (active); in the assay on SF-539 CNS, -34.2% (active); in the assay with UACC-257 melanoma, 25.3%. Also, in the assay with M14 melanoma, the growth was 8.03% (active).
As to `CC[C@@H](C[C@H](CCO)c1ccccc1)c1cc2ccccc2o1`, the growth in the assay on NCI-H23 lung is 92.7%; with NCI-H226 lung, 88%; with NCI-H322M lung, 92.9%; with HOP-62 NSCLC, 84.4%; in the assay on NCI-H460 lung it was 100%; with HOP-92 NSCLC, 96.8%. Also, the growth in the assay with NCI-H522 lung is 77.5%; in the assay with A549/ATCC NSCLC it was 84.3%; in the assay with 786-0 renal it was 91%; in the assay on DU-145 prostate, 97.9%; with K-562 leukemia, 77.7%; with MALME-3M melanoma, 103%. The growth in the assay with MDA-MB-231 breast is 98%; in the assay with RXF 393 renal, 96.9%; in the assay on SF-268 CNS, 91.2%; in the assay on SF-295 CNS it was 99.5%; with SF-539 CNS it was 104%; in the assay with UACC-257 melanoma, 96.9%. Further, in the assay on M14 melanoma, the growth was 91.9%.

The values are drawn from PubChem BioAssay (NCI).
